This excerpt belongs to a sample that is enriched for hits.
BL2 CD40 inh: CD40 pathway inhibition in BL2 cells; AID 1053188; BL2 NF-kB luciferase reporter, CD40L-induced, 4 h; inhibition, % at 10 µM; actives 0.94% (n = 83,000);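 active = mean inhibition of at least 50% with a set share of replicates also reaching that level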;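 also: 0% = neutral control wells and 100% = IKK inhibitor VII at 50 µM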
The depositor's hits bear a star; ! = not active in a repeat; [ ] = remark or other dose.

SMILES | BL2 CD40 inh
C[C@H](CO)N1C[C@H](C)[C@@H](CN(C)C(=O)C2CC2)OCc2ccccc2-c2ccccc2C1=O | 6.2
O=C(Cc1ccccn1)N1CC(=O)N2[C@H](CO)[C@H](c3ccc(C#CC4CCCC4)cc3)[C@@H]2C1 | -5.3
C[C@@H]1CN([C@H](C)CO)C(=O)c2ccccc2-c2ccccc2CO[C@@H]1CN(C)C(=O)Nc1ccnc(N2CCOCC2)c1 | -1.7[25 µM]
CO[C@H]1CN(C)C(=O)c2cc(NC(=O)c3ccccc3F)ccc2OC[C@@H](C)N(CC2CCOCC2)C[C@H]1C | -2.5[25 µM]
COCCNC(=O)c1cc2c(c(-c3cccc(C4=CCCCC4)c3)n1)[C@@H](CCO)N([S@](=O)C(C)(C)C)C2 | -8.9[25 µM]
C[C@@H]1CCCCO[C@H](CN(C)Cc2ccc(C(=O)O)cc2)[C@@H](C)CN([C@@H](C)CO)C(=O)c2cc(N(C)C)ccc2O1 | 0.7[25 µM]
Cn1ncc(Br)c1C(=O)O | 1.3
O=C(C1CCOCC1)N1CC(=O)N2[C@H](CO)[C@@H](c3ccc(C#CC4CCCCC4)cc3)[C@H]2C1 | -7.2[25 µM]
C[C@@H]1CN([C@H](C)CO)C(=O)c2c(c3ccccc3n2C)-c2ccccc2CO[C@@H]1CN(C)C(=O)[C@@H]1CCCN1C | -1.4[25 µM]
CN1C(=O)c2cc(NC(=O)c3cccc(F)c3)ccc2OC[C@H]2O[C@H](CC(=O)NCC3CC3)CC[C@H]21 | 4.7
C[C@@H]1CN([C@H](C)CO)C(=O)c2cc(NC(=O)Cc3ccccc3)ccc2O[C@H]1CN(C)C(=O)NC1CCCCC1 | -5.5[25 µM]
O=C(c1ccc2c(c1)OCO2)N1C[C@@H]2N[C@H](C1)C2c1ccc(/C=C/c2ccccc2)cc1 (some centres undefined) | 14.3[25 µM]
O=C(NCCc1ccccc1)c1ccc2nccnc2c1 | 72.2*
CCOC(=O)c1c(-c2ccc(C)o2)csc1NC(=O)CN1CCN(CC)CC1 | -2.2
C[C@@H]1CN(C)C(=O)c2cc(N)ccc2O[C@@H]1CN(C)S(C)(=O)=O | -3.8
COC(=O)c1ccc2nc(NC(=O)C(C)(C)C)sc2c1 | 79.0*
CC(C)NC(=O)Nc1ccc2c(c1)CC(=O)N(C)C[C@@H](C)[C@@H](CN(C)S(C)(=O)=O)O2 | -5.5
CCCc1cn(CC[C@H]2CC[C@@H](NC(=O)Cc3cccnc3)[C@@H](CO)O2)nn1 | -1.5
O=C1CCSc2ccc(Cl)cc2N1Cc1ccccc1 | 1.5
COc1ccc(C(=O)CCN2CCc3cc(OC)c(OC)cc3C2)cc1 | 50.4*
N#C[C@H]1[C@@H](c2ccc(C#Cc3ccccc3F)cc2)[C@H](CO)N1C(=O)C1CCC1 | -1.2
COc1ccc(NC(=O)N2C[C@@H]3N[C@H](C2)[C@@H]3c2ccc(-c3ccc(OC)cc3)cc2)cc1 | 63.2*
Clc1ccccc1/C=C/c1nc(-c2ccccn2)no1 | 95.6*
O=C(CCN1CCCCC1)NCC[C@H]1CC[C@@H](NS(=O)(=O)c2cccc(Cl)c2)[C@H](CO)O1 | -0.3[25 µM]
C[C@H](CO)N1C[C@H](C)[C@H](CN(C)S(=O)(=O)c2ccc(Cl)cc2)OCCCC[C@H](C)Oc2ccc(NC(=O)CCCN(C)C)cc2C1=O | 26.4
SMILES | BL2 CD40 inh
CO[C@H]1CN(C)C(=O)c2cc(NC(=O)Nc3ccccc3F)ccc2OC[C@H](C)N(CCC(F)(F)F)C[C@@H]1C | 12.5[25 µM]
COc1ccc(S(=O)(=O)Nc2ccc3c(c2)C(=O)N([C@H](C)CO)C[C@H](C)[C@H](CN(C)Cc2ccc(C(F)(F)F)cc2)OCCCC[C@@H](C)O3)cc1 | 30.1[25 µM]
CC(C)=NNc1ncnc2nc[nH]c12 | -16.8
CCC(=O)N(CC)C[C@@H]1[C@@H](c2ccc(-c3ccccc3)cc2)[C@@H](CO)N1C(C)=O | -6.9[25 µM]
C/C=C/c1ccc([C@@H]2[C@H](CO)N(C(=O)C3CCC3)C23CN(C(=O)NC(C)C)C3)cc1 | -7.7[25 µM]
CC(C)(C)[S@@](=O)N1Cc2cc(C(=O)NCc3ccccc3F)nc(-c3cccc(-c4cncnc4)c3)c2[C@H]1CCO | -16.8[25 µM]
CC(C)CCC(CCNCc1ccccn1)c1ccc2c(c1)OCO2 (centres undefined) | 15.1
O=C(C[C@@H]1C[C@H]2c3cc(NS(=O)(=O)c4ccc(F)cc4)ccc3O[C@H]2[C@@H](CO)O1)NCc1cccnc1 | 10.0[25 µM]
CC(C)N(Cc1ccccc1)C(=O)COC(=O)c1cnc(Cl)c(Cl)c1 | 61.1*
CSc1nsc(SC)c1C(N)=O | 78.3*
O=C(C[C@@H]1C[C@H]2c3cc(NC(=O)Cc4ccncc4)ccc3O[C@H]2[C@@H](CO)O1)NCCN1CCCCC1 | -1.3[25 µM]
COc1cccc(CN(C)C(=O)C23CC4CC(CC(NC(C)=O)(C4)C2)C3)c1OC | 5.4
N#Cc1ccc(-c2ccc(C3[C@@H]4CN(C(=O)C5CC5)C[C@H]3N4)cc2)cc1 (some centres undefined) | 63.0*!
O=C(C1CCCC1)N1CC[C@@H]2[C@H]1c1cc(C3=CCCCC3)ccc1N[C@@H]2CO | -39.8
COc1ccccc1CN1C[C@@H]2N[C@H](C1)C2c1ccc(-c2ccccc2OC)cc1 (some centres undefined) | 20.9[25 µM]
OC1CC2CCC(C1)N2CCCN1c2ccccc2Sc2ccc(Cl)cc21 (centres undefined) | 54.1*
C[C@H](CO)N1C[C@H](C)[C@H](CN(C)Cc2cccc(F)c2)OCc2ccccc2-c2c(n(C)c3ccccc23)C1=O | 10.4
COc1ccccc1NC(=O)N(C)C[C@@H]1OCc2ccccc2-c2c(n(C)c3ccccc23)C(=O)N([C@@H](C)CO)C[C@H]1C | 13.1
O=C(CCS(=O)(=O)c1ccccc1)N(CCCN1CCOCC1)c1nc2ccc(F)cc2s1 | 72.2*
C[C@@H]1CN([C@H](C)CO)C(=O)c2c(c3ccccc3n2C)-c2ccccc2CO[C@H]1CN(C)S(=O)(=O)c1cccc(F)c1 | 2.1
CN1[C@@H]2c3cccc(=O)n3C[C@@H]2[C@@H](CO)[C@@H]1C(=O)NCCc1ccccc1 | -0.1[25 µM]
CCCCn1c(NC(C)=O)c(C#N)c2nc3ccccc3nc21 | -0.6
O=C(COC(=O)c1cccs1)c1ccc2ccccc2c1 | -83.3
N#C[C@@H]1[C@@H](c2ccccc2C2=CCCCC2)[C@H](CO)N1C(=O)NC1CCCCC1 | 5.7
COc1cccc(NC(=O)N2[C@@H]3CNC[C@H]2C3c2ccc(/C=C/c3ccccc3)cc2)c1 (some centres undefined) | 59.8*!
SMILES | BL2 CD40 inh
Cc1ccc(S(=O)(=O)NC(C(=O)Oc2cc3oc(=O)cc(C)c3cc2Cl)C(C)C)cc1 (centres undefined) | 29.2*
COCC#Cc1ccc([C@@H]2[C@H](CO)N3C(=O)CN(C(=O)C4CCCCC4)C[C@@H]23)cc1 | -24.3[25 µM]
CCOCCCNC(=O)/C(C#N)=C/c1ccc(Cl)c([N+](=O)[O-])c1 | 73.2*
O=C(C1CCC1)N1CC(=O)N2[C@H](C1)[C@H](c1ccc(C#Cc3cccc(F)c3)cc1)[C@@H]2CO | 8.0
CCN(Cc1ccccc1)S(=O)(=O)c1ccc(C(=O)N(CCCN(C)C)c2nc3cc4c(cc3s2)OCCO4)cc1 | 16.0
COc1ccccc1OCC(=O)O | 7.3
COc1ccc(-c2nc(NC(=O)c3nc4nccc(C)n4n3)sc2C)cc1 | 2.6
COc1ccccc1C(=O)Nc1ccc2c(c1)C(=O)N(C)C[C@H](OC)[C@H](C)CN(C(C)=O)[C@@H](C)CO2 | -18.2[25 µM]
CCCCCCCCCCCCCCCC[n+]1ccccc1 | 98.6*
Cc1ccc(S(=O)(=O)N[C@@H]2CC[C@H](CC(=O)NCc3ccncn3)O[C@@H]2CO)cc1 | -0.1[25 µM]
C[C@H](CO)N1C[C@H](C)[C@H](CN(C)C(=O)C2CCCCC2)OCc2cn(nn2)CCCC1=O | -5.8

Source: PubChem BioAssay
